In PubChem BioAssay (NCATS) one finds activity, negative = inhibition and Potency data, which are given here for 32 compounds.

Test [1] is described as follows: qHTS profiling for inhibitors of Plasmodium falciparum proliferation (AID 504749).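 For activity, negative = inhibition: 0% = DMSO vehicle and full inhibition = artemisinin control.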 Note: nearly all actives have a fitted effect of over 60% in size. As to conditions: P. falciparum in erythrocytes, SYBR Green DNA, 72 h. The essentials: (§1)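 In a 72 h erythrocytic culture (37 C, humidified, 5% CO2) at 2.5% hematocrit and 0.3% starting parasitemia, compounds were tested; SYBR Green I in detergent lysis buffer stained parasite DNA overnight.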
A general note: Quantitative high-throughput screening tests each substance at several concentrations.

In another test the test system is 3D7. The description is as above. Conditions: P. falciparum in erythrocytes, SYBR Green DNA, 72 h; series mostly up to 28.7 µM. The essentials: as §1
For another test, the system named is 7G8. The description is as above. Conditions: P. falciparum in erythrocytes, SYBR Green DNA, 72 h; series mostly up to 28.7 µM. The essentials: as §1
Setting [2] is: at 12.8 µM (top of the series), parasite line A.
The mark [3] stands for this setting: at 12.8 µM (top of the series), parasite line B.
[4] abbreviates: at 28.7 µM (top of the series), parasite line A.
Setting [5] is: at 28.7 µM (top of the series), parasite line B.

Inconclusive results are not listed. Values without a mark were called inactive. Active and inactive are the calls of the source. Calls come from the whole dose curve; as a rule, active = well fitted inhibition curve with a large enough effect; inconclusive = small, poorly fitted or top-dose-only effect; inactive = flat fitted curve, though single readings scatter.
Potency is the fitted concentration of half-maximal effect.

With `COC1=CC=C2[C@H]3Cc4ccc(OC)c5c4[C@@]2(CCN3C)[C@H]1O5`, the values for the activity, negative = inhibition in test [1] (setting [2]) and in test [1] (setting [3]) were -6.15% and 12.3%, respectively. Also, the Potency result in the test with 3D7 and with 7G8 was “inactive” throughout.

Take `CC(Cc1ccccc1)NC=O` (stereo not given): the activity, negative = inhibition in test [1] (setting [4]) is 1.78%; in test [1] (setting [5]), 3.72%. For the same compound, the Potency result in the test on 3D7 and in the test on 7G8 was “inactive” in each case.

Consider `C=CCN=C=S`, for which the activity, negative = inhibition in test [1] (setting [4]) was -3.28%; in test [1] (setting [5]) it was 7.56%. Also, the Potency entry with 3D7 and with 7G8 was “inactive” throughout.

As to `O=[N+]([O-])c1cc(I)c(O)c(I)c1`, the activity, negative = inhibition in test [1] (setting [4]) is -8.29%; in test [1] (setting [5]), -20.5%. Moreover, the Potency entry with 3D7 and in the test with 7G8 was “inactive” each time.

For the compound `O=c1[nH]c(=O)n(Cl)c(=O)n1Cl`, the values for the activity, negative = inhibition in test [1] (setting [4]) and in test [1] (setting [5]) were -5.08% and 11.2%, respectively. For the same compound, the Potency result in the test with 3D7 and with 7G8 was “inactive” in each case.

Consider `CCCCNCC(O)c1ccc(O)cc1` (stereo not given), for which the figures for the activity, negative = inhibition in test [1] (setting [4]) and in test [1] (setting [5]) were -2.61% and -2.79%, respectively. Further, the Potency result in the test with 3D7 and in the test on 7G8 was “inactive” in each case.

In the case of `CNC(=O)OCC[N+](C)(C)C`, the activity, negative = inhibition in test [1] (setting [4]) was 18.2%; in test [1] (setting [5]) it was 8.99%. Moreover, the Potency result in the test on 3D7 and with 7G8 was “inactive” each time.

Turning to `O=S(=O)(O)c1cc(O)ccc1O`, the activity, negative = inhibition in test [1] (setting [2]) was 3.73%; in test [1] (setting [3]) it was -1.7%. The Potency result with 3D7 and in the test with 7G8 was “inactive” each time.

Take `C=CCN1CC[C@]23c4c5ccc(O)c4O[C@H]2[C@@H](O)C=C[C@H]3[C@H]1C5`: the activity, negative = inhibition was -14.2% in test [1] (setting [4]) and 6.2% in test [1] (setting [5]). The Potency result with 3D7 and in the test with 7G8 was “inactive” each time.

Turning to `CCC1(C)CC(=O)NC(=O)C1`, the activity, negative = inhibition in test [1] (setting [2]) is 7.23%; in test [1] (setting [3]) it was 5.64%. In addition, the Potency result in the test on 3D7 and in the test with 7G8 was “inactive” in each case.

Turning to `CCC1(c2ccccc2)C(=O)NC(=O)NC1=O`, the activity, negative = inhibition was 5.22% in test [1] (setting [4]) and 9.88% in test [1] (setting [5]). The Potency entry in the test with 3D7 and in the test with 7G8 was “inactive” throughout.

With `CCON=O`, the activity, negative = inhibition is -4.19% in test [1] (setting [4]) and 0.895% in test [1] (setting [5]). The Potency entry in the test on 3D7 and in the test on 7G8 was “inactive” in each case.

Consider `N#CC(C#N)=Cc1cc(O)c(O)c(O)c1`, for which the Potency in test [1] (parasite line A) was 11.2 µM (active); in test [1] (parasite line B) it was 11.2 µM (active); in the test with 3D7, 10 µM (active); with 7G8, 4.47 µM (active).

Consider `O[C@H]1[C@H]2[C@H](O)CCCN2C[C@H]1O`, for which the results for the activity, negative = inhibition in test [1] (setting [4]) and in test [1] (setting [5]) were 9.76% and 2.41%, respectively. In addition, the Potency entry with 3D7 and in the test on 7G8 was “inactive” in each case.

Take `C[CH2][Hg][S]c1ccccc1C(=O)O`: the Potency in test [1] (parasite line A) is 2.82 µM (active); in test [1] (parasite line B) it was 3.16 µM (active); in the test with 3D7, 1.78 µM (active); in the test on 7G8, 1.12 µM (active).

As to `CC(=O)OO`, the activity, negative = inhibition in test [1] (setting [4]) is 5.76%; in test [1] (setting [5]), 13%. For the same compound, the Potency result in the test on 3D7 and in the test on 7G8 was “inactive” in each case.

For `O=[N+]([O-])c1ccc(F)c([N+](=O)[O-])c1`, the results for the activity, negative = inhibition in test [1] (setting [4]) and in test [1] (setting [5]) were 14.6% and 11.6%, respectively. Further, the Potency entry with 3D7 and with 7G8 was “inactive” in each case.

In the case of `CN1c2ccccc2C(NCCCCCCC(=O)O)c2ccc(Cl)cc2S1(=O)=O` (stereo not given), the results for the activity, negative = inhibition in test [1] (setting [4]) and in test [1] (setting [5]) were 2.2% and -5.71%, respectively. Further, the Potency result with 3D7 and in the test on 7G8 was “inactive” in each case.

`O=C1CCCCC1CN1CCCCC1` (stereo not given): the activity, negative = inhibition is 6.14% in test [1] (setting [4]) and 5.73% in test [1] (setting [5]). Further, the Potency entry with 3D7 and in the test with 7G8 was “inactive” each time.

For the compound `O=C1CCO1`, the activity, negative = inhibition was -3.97% in test [1] (setting [4]) and -7.7% in test [1] (setting [5]). Moreover, the Potency result in the test with 3D7 and with 7G8 was “inactive” each time.

As for `O=CC=O`, the activity, negative = inhibition in test [1] (setting [4]) is 6.37%; in test [1] (setting [5]), 0.163%. Besides, the Potency result in the test with 3D7 and in the test on 7G8 was “inactive” in each case.

With `O=[N+]([O-])c1ccccc1`, the activity, negative = inhibition in test [1] (setting [4]) was -4.98%; in test [1] (setting [5]) it was 4.83%. The Potency entry in the test on 3D7 and with 7G8 was “inactive” in each case.

As for `C=CCC1(C(C)CCC)C(=O)N=C(S)NC1=O` (stereo not given), the figures for the activity, negative = inhibition in test [1] (setting [4]) and in test [1] (setting [5]) were -5.63% and -5%, respectively. For the same compound, the Potency entry with 3D7 and in the test on 7G8 was “inactive” throughout.

Turning to `C=CCN1CCC23c4c5ccc(O)c4O[C@H]2C(=O)CC[C@@]3(O)C1C5` (stereo not given in full), the values for the activity, negative = inhibition in test [1] (setting [4]) and in test [1] (setting [5]) were 8.48% and -7.58%, respectively. Moreover, the Potency result in the test on 3D7 and with 7G8 was “inactive” throughout.

With `O=C1CC[C@@]2(O)C3Cc4ccc(O)c5c4C2(CCN3CC2CC2)[C@H]1O5` (stereo not given in full), the activity, negative = inhibition is 9.65% in test [1] (setting [4]) and 8.16% in test [1] (setting [5]). For the same compound, the Potency result in the test with 3D7 and in the test on 7G8 was “inactive” each time.

For the compound `NCC(O)c1cccc(O)c1` (stereo not given), the activity, negative = inhibition is 5.65% in test [1] (setting [4]) and 12% in test [1] (setting [5]). For the same compound, the Potency entry in the test on 3D7 and with 7G8 was “inactive” throughout.

Consider `O=C(O)C(Cl)(Cl)Cl`, for which the activity, negative = inhibition in test [1] (setting [4]) was 7.18%; in test [1] (setting [5]), 2%. In addition, the Potency result in the test on 3D7 and in the test with 7G8 was “inactive” each time.

Regarding `[N-]=[N+]=CC(=O)OCC(N)C(=O)O` (stereo not given), the activity, negative = inhibition is 3.54% in test [1] (setting [4]) and -4.07% in test [1] (setting [5]). Also, the Potency result with 3D7 and in the test with 7G8 was “inactive” throughout.

As for `N#CN`, the activity, negative = inhibition was 10.5% in test [1] (setting [4]) and 6.79% in test [1] (setting [5]). The Potency result in the test on 3D7 and in the test on 7G8 was “inactive” each time.

In the case of `O=[N+]([O-])C(Br)(CO)CO`, the activity, negative = inhibition in test [1] (setting [4]) was 4.06%; in test [1] (setting [5]) it was -7.41%. The Potency entry in the test with 3D7 and in the test with 7G8 was “inactive” each time.

`Cc1sc2ccccc2c1CC1=NCCN1`: the activity, negative = inhibition was 5.82% in test [1] (setting [4]) and -2.48% in test [1] (setting [5]). Besides, the Potency result in the test on 3D7 is “inactive”. Further, the Potency in the test with 7G8 is 10 µM (active).

Take `C[C@@H](Cc1ccccc1)NCCC(c1ccccc1)c1ccccc1`: the activity, negative = inhibition in test [1] (setting [2]) is -17.6%.
